# USP10 inh: human USP10 deubiquitinase inhibition | Q14694 | purified USP10, Ub-rhodamine fluorescence, 60 min | inhibition, % at 20 µM | 1.1% of 47,000 active | AID 1645856
# USP7 inh: blocks human USP7 ubiquitin-rhodamine cleavage | Q93009 | purified USP7, Ub-rhodamine cleavage fluorescence | inhibition, % at 20 µM | 0.3% of 47,000 active | AID 1645854
# Target sequence (Q93009 whole entry, looked up): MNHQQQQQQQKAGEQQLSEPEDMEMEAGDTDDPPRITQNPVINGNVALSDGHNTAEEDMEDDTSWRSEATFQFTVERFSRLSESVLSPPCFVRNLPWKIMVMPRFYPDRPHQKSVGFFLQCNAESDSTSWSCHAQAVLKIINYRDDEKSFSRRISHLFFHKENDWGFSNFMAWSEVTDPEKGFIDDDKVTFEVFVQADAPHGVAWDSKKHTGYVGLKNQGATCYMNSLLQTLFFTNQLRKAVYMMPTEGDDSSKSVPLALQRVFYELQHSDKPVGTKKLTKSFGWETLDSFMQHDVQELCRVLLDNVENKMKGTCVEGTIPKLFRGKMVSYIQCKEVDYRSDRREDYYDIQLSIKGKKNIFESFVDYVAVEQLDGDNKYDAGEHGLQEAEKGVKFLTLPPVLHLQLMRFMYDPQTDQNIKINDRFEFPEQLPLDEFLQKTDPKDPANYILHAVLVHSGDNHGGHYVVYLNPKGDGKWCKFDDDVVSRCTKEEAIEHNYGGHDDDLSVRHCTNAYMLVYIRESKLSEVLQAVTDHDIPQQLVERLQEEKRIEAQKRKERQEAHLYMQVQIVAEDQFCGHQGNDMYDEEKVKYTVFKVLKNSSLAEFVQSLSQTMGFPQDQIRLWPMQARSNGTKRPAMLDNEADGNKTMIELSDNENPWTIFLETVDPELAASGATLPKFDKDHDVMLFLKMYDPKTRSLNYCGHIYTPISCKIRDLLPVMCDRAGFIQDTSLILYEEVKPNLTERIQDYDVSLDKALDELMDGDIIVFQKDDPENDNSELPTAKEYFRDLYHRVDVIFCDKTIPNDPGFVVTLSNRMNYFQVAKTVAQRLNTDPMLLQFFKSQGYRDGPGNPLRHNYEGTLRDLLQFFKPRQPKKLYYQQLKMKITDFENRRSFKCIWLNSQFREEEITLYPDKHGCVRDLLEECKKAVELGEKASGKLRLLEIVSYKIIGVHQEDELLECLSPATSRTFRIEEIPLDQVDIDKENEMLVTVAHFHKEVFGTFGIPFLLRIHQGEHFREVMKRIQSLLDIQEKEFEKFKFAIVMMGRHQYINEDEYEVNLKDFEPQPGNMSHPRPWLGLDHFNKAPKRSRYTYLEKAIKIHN
# USP8 inh: human USP8 deubiquitinase inhibition; purified USP8, Ub-rhodamine cleavage fluorescence, 30 min; 4.2% of 47,000 active; inhibition, % at 20 µM; P40818; AID 1645853
# UCHL1 inh: blocks human UCHL1 ubiquitin-rhodamine cleavage; P09936; purified UCHL1, Ub-rhodamine cleavage fluorescence; inhibition, % at 20 µM; 0.2% of 47,000 active
# Hits are given with their value; 0 = inactive; - = no result given. Shown are actives, neighbours in structure and some others; about 4.6% of the full set was active somewhere. Cut-off read from the data, not from the text of the source: active = inhibition above about 30%; inactive = the rest.
SMILES,USP10 inh,USP7 inh,USP8 inh,UCHL1 inh
COc1ccc(C2/C(=C(\O)c3ccccc3)C(=O)C(=O)N2c2nc3ccc(F)cc3s2)cc1 (configuration not stated),41,0,0,0
COc1ccc(CCNC(=O)COC(=O)c2ccc(N3CCCC3=O)cc2)cc1,0,0,30,0
COc1ccc(NC(=O)CSc2nc3ccccc3c3nc(C)nn23)cc1OC,0,0,41.3,0
Cc1ccc(NC(=O)CC(C)CC(=O)Nc2ccc(C(C)C)cc2)cc1Cl (configuration not stated),0,0,31,0
Cc1cccc(-c2nc(NC(=O)COc3ccc(F)cc3)no2)c1,0,0,83,0
CS(=O)(=O)c1ccc(-c2nnc(NC(=O)c3ccco3)o2)cc1,0,0,0,0
COc1ccc2[nH]cc(CCN=C(NC(=O)C(C)C)Nc3nc(C)cc(C)n3)c2c1,0,0,0,0
Cc1ccc(NC(=O)C2CCN(c3nc4nc[nH]c(=O)c4s3)CC2)cc1F,0,0,39.4,0
Cc1cc(C(=O)COC(=O)c2ccc[nH]c2=O)c(C)n1-c1ccc2c(c1)OCO2,0,0,30,0
Cn1cc(C(=O)NCc2cnc(C3CCCCO3)nc2)cn1 (configuration not stated),0,0,0,0
CCc1cc2c(cc3c(=O)n(CC(=O)NC(C)c4ccccc4)nc(CC)n32)s1 (configuration not stated),0,0,0,0
CN1C(=O)Cc2ccccc2C1C(=O)NCc1cccc(F)c1 (configuration not stated),0,0,0,0
CN(C)c1ccc(NC(=O)c2ccc(Cn3cc([N+](=O)[O-])cn3)cc2)cc1,0,0,46,0
COc1ccc(CC(=O)NCC(=O)N2CCC3(CC2)NCCc2[nH]cnc23)cc1,0,0,34,0
COC(=O)c1ccccc1NC(=O)Cn1c(=O)n(Cc2ccc(C(=O)NCc3ccco3)cc2)c(=O)c2ccccc21,32,0,39,0
Cc1nc(-c2ccc(C)c(S(=O)(=O)N3CCCc4ccccc43)c2)no1,0,0,0,0
O=C(Nc1cccnc1)C1c2ccccc2C(=O)N(Cc2ccccc2)C12CCCC2 (configuration not stated),0,0,0,0
CCC(C(=O)NCCc1csc(-c2ccccc2)n1)c1ccccc1 (configuration not stated),0,0,0,0
CC1CCN(CCNC(=O)c2cc3cn(C4CC4)cc3s2)CC1,0,0,54,0
Cc1ccc2c(c1)N(C(=O)Cn1c(C)nc3c(c1=O)CCN(Cc1ccccc1)C3)CCO2,0,0,0,0
CCCc1cc(=O)[nH]c(N2CCN(c3ccccc3OC)CC2)n1,0,0,0,0
O=C(CC1C(=O)Nc2nc(-c3ccccc3)nn21)Nc1ccccc1 (configuration not stated),0,0,0,0
O=C(Cn1c(=O)c2c(ncn2C2CCCC2)n(Cc2ccccc2)c1=O)NCc1ccccc1Cl,0,0,0,0
O=C(O)C1=CC(/C=C/c2ccccc2)n2ncc(C(=O)Nc3ccc(F)cc3)c2N1 (configuration not stated),0,0,41,0
Cc1occ2c1C(=O)c1c(O)ccc(O)c1C2,89,99,84,97
SMILES,USP10 inh,USP7 inh,USP8 inh,UCHL1 inh
O=C1N(Cc2ccccc2F)c2ccccc2S(=O)(=O)N1Cc1ccc(F)cc1,0,0,0,0
Cc1ccc(S(=O)(=O)c2cnc3ccc(F)cc3c2N2CCCCCC2)cc1,0,0,33,0
O=C(/C=C/c1ccc(F)cc1)N1CCC(Cc2ccccc2)CC1,0,0,0,0
O=C(NCc1ccc(F)cc1)Nc1cccc2ccccc12,0,0,71,0
O=c1ccnc(Nc2cccc3ccccc23)[nH]1,0,0,49,0
Cc1cc(C)c(NC(=O)Cc2sc(Nc3ccc(C)c(C)c3)nc2O)c(C)c1,35,0,67,0
CC1(C)C[C@@H](O)[C@]2(C)CC[C@]3(C)C(=CCC4[C@@]5(C)CC[C@H](O)[C@](C)(CO)[C@@H]5CC[C@]43C)[C@@H]2C1 (some centres not stated),0,0,0,0
COc1ccccc1CC(=O)Nc1cnc(-c2ccc(F)cc2)nc1,0,0,30,0
COC(=O)c1cc2c(ccn2C)n1CC(=O)N1CCN(Cc2ccccc2)CC1,0,0,32,0
CCc1cccc(C)c1NC(=O)/C=C/c1cc(OC)ccc1OC,0,0,0,0
Cc1cc2nccc(C3CCN(C(=O)COc4cccnc4)CC3)n2n1,0,0,49,0
O=C(Cc1ccc(F)cc1)NCC(=O)N1CCC2(CC1)NCCc1[nH]cnc12,0,0,0,0
COc1cc2c(cc1OC)C(COc1ccccc1OC)N(C(=O)c1ccc3ccccc3c1)CC2 (configuration not stated),0,0,88,0
Cc1cc(N2CCOCC2)nc2ccc(NC(=O)CCC(=O)Nc3ccc(F)cc3)cc12,0,0,0,0
O=C(O)c1ccccc1C(=O)Nc1ccc(SC(C(=O)Nc2ccccc2Cl)c2ccccc2)cc1 (configuration not stated),49,0,0,0
COc1ccc2cc3c(nc2c1)OC(=O)N(Cc1ccccc1)C3,0,0,32,0
CC(C)C(NS(=O)(=O)c1ccc2c(c1)OCCO2)C(=O)Nc1cccc(F)c1 (configuration not stated),0,0,0,0
Cc1c(C)n(-c2ccccc2)c2ncn(CC(=O)NCc3cccc(F)c3)c(=O)c12,0,0,45,0
O=S(=O)(N1CCOCC1)N1CCC(O)(CN2CCCC2)C1 (configuration not stated),0,0,0,0
COc1cccc(C2CC(c3ccc(F)cc3)=NC3(CCN(C)CC3)N2)c1O (configuration not stated),0,0,41,0
O=C1C/C(=C\c2cccc(Cl)c2)Cc2ccccc21,0,0,34,0
COc1ccc(CCNc2cc3n(c(=O)n2)CCc2cc(OC)c(OC)cc2-3)cc1OC,0,0,0,0
OC(CN1CCc2nc3ncccc3cc2C1)c1ccc(F)cc1 (configuration not stated),0,0,0,0
Cc1sc(NC(=O)CN2CCc3ccccc3C2)nc1-c1ccc2c(c1)CCN2C(=O)c1cccc(F)c1,0,0,51,0
Cc1nc(N2CCC(C(=O)O)CC2)c2oc3ccccc3c2n1,0,0,0,0
SMILES,USP10 inh,USP7 inh,USP8 inh,UCHL1 inh
CCOc1ccc(-c2cnc(NCc3cccc(C)c3)n2C)cc1,0,0,53,0
O=C(Cn1nc(-c2ccc3c(c2)OCCO3)ccc1=O)Nc1ccc(Oc2ccccc2)cc1,0,0,0,0
Cc1ccc2cc(CNCc3cccnc3)c(=O)[nH]c2c1,0,0,0,0
CC(=O)c1oc2nc3c(c(-c4ccc(Cl)cc4)c2c1N)CCc1ccccc1-3,0,0,65,0
Cc1cc(S(=O)(=O)N2CCC(C3(C)NC(=O)NC3=O)CC2)ccc1F (configuration not stated),0,0,52.8,0
CN(c1ccc(Oc2ccc(C(F)(F)F)cn2)cc1)S(=O)(=O)c1ccccc1,0,0,72.9,0
O=C(NCc1cccs1)C(NS(=O)(=O)c1cccc2nsnc12)c1ccccc1 (configuration not stated),0,0,0,0
CCOc1ccccc1NC(=O)CCn1cnc2ccccc2c1=O,0,0,0,0
CC(=O)Nc1ccc2nc(N3CCC(C(=O)N4CCN(C)CC4)CC3)cc(C)c2c1,0,0,31.3,0
Cn1cncc1-c1nnc([C@H]2CCN(Cc3cccc(C#N)c3)C2)o1,0,0,0,0
